High-throughput results deposited in PubChem BioAssay by National Center for Advancing Translational Sciences (NCATS).
HT1080 IDH1KD tx: toxicity to HT-1080 IDH1 knockdown cells (counter line). HT-1080 IDH1 knockdown viability, ATP luminescence, 48 h. Potency, µM (top dose mostly 46.1 µM), for inactives: at the highest dose activity, negative = toxicity, usual class: cytotoxic. 2% of 360,000 active. AID 686971;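 note: 0% = DMSO wells and -100% = cell-free medium wells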
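HT-1080-IDH1KD cells (IDH1 knocked down), 750/well in RPMI with 5% FBS, treated with compound 48 h at 37 degrees C. Viability by CellTiter-Glo luminescence, normalised to DMSO and no-cell wells; concentration-response curves classed.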
HT1080NT lethal: kills 2HG-producing HT-1080-NT fibrosarcoma cells; HT-1080-NT fibrosarcoma viability, CellTiter-Glo ATP luminescence, 48 h; Potency, µM (titrated, usually from 46.1 µM), inactives show top-dose activity, negative = less viability, actives largely listed as cytotoxic; 1.6% of 360,000 active; AID 686970;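 note: NT is the 2HG producing partner of a matched IDH1 knockdown line; 0% = DMSO-treated cells and -100% = media-only wells without cells; nearly all actives have a fitted effect of over 55% in size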
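750 cells/well, RPMI + 5% FBS; 2 h settle, compound pin-transfer, 48 h at 37 degrees C. CellTiter-Glo 10 min RT, luminescence. Normalized to DMSO and media-only wells.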
TGFb SMAD3 inh: TGF-b pathway inhibition; HepG2 CAGA-GFP TGF-b/SMAD3 reporter, GFP fluorescence, 18 h; TGF-beta stimulated, 500 pg/mL final; Potency, µM (series often up to 46.1 µM), for the others: top-dose activity, negative = inhibition, hits mostly inhibitors; 1.2% of 410,000 active; AID 588855; note: % is set by controls: 0 for no effect and ±100 for the full control effect; nearly all actives have a fitted effect of over 65% in size
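Cell-based qHTS in HEPG2 carrying a CAGA-GFP Smad reporter; compounds added before 500 pg/mL final TGF-beta, 18 h incubation at 37 degrees C, GFP fluorescence quantified per cell by imaging cytometry.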
DT40 TDP1 no CPT: qHTS for Inhibitors of human tyrosyl-DNA phosphodiesterase 1 (TDP1): qHTS in cells in absence of CPT. DT40 Tdp1-/- hTDP1 cells, no CPT, ATP luminescence, 48 h. Potency, µM (series often up to 46.2 µM), for the others: top-dose activity change, negative = growth inhibition, hits mostly inhibitors. 15% of 420,000 active; note: % is set by controls: 0 for no effect and ±100 for the full control effect; nearly all actives have a fitted effect of over 55% in size
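A cellular qHTS used chicken DT40 cells lacking endogenous Tdp1 but carrying stably transfected human TDP1. Compounds were applied without camptothecin, and cell growth kinetics were judged by ATP-dependent luminescence after ≥48 hr.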
DT40 TDP1 CPT: DT40-hTDP1 cell growth loss with CPT; chicken DT40 Tdp1-/-;hTDP1 cells + 20 nM CPT, ATP luminescence, 48 h; Potency, µM (top dose mostly 46.2 µM), for the others: at the highest dose activity change, negative = growth inhibition, actives largely listed as inhibitors; 12% of 420,000 active; AID 686979; note: % is set by controls: 0 for no effect and ±100 for the full control effect; nearly all actives have a fitted effect of over 55% in size
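Chicken DT40 Tdp1-/- cells complemented with human TDP1, 400 cells/well, exposed to compounds plus 20 nM camptothecin for at least 48 h at 37 C; viability read as ATP content by CellTiter-Glo luminescence.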
HepG2 viability: HepG2 cytotoxicity, counter-screen for TGF-b inhibitors; HepG2 CAGA-GFP viability, ATP luminescence, 18 h; 0.76% of 410,000 active; Potency, µM (doses to about 46.1 µM), for the others: at the highest dose activity change, negative = cytotoxicity, most hits filed as cytotoxic
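CellTiter-Glo luminescence gave cytotoxicity after 18 hours at 37 degrees C. The cells were HepG2 CAGA-GFP in 1% FBS DMEM, stimulated with 500 pg/mL TGF-beta after compound addition. %Activity was normalised to no-cell wells (complete cell-killing) and DMSO (no toxicity), and curves were fitted and classified.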
* hit, by the source's call; u = inconclusive; x = no result shown; ! = not confirmed by another sample; [ ] = another dose, or the depositor's remark. This is a sample that favours compounds with a hit; in the whole collection about 17% have one here. Calls come from the whole dose curve; as a rule, active = well fitted curve in the direction sought with a large enough effect; inconclusive = small, poorly fitted or top-dose-only effect, or another doubt; inactive = no such curve, though single readings can be large; an effect the other way counts as inactive or inconclusive. Potency is the fitted concentration of half-maximal effect.

SMILES	HT1080 IDH1KD tx	HT1080NT lethal	TGFb SMAD3 inh	DT40 TDP1 no CPT	DT40 TDP1 CPT	HepG2 viability
Cc1ccc2nc(SCC(=O)NC3CCCc4ccccc43)[nH]c2c1 (centres undefined)	u	u	0%	16µM*	21µM*	-9%
C#CCN1C(=O)C(O)(CC(=O)c2ccc3c(c2)OCCO3)c2ccccc21 (centres undefined)	8%	4%	-20%	23µM*	u	1%
COc1cccc(CNc2nc(NCc3ccccc3)nc3ccsc23)c1	u	21µM*	u	4.1µM*	2.1µM*	-48%
COC(=O)[C@]12CCCCC=C1N(Cc1ccco1)C(=O)[C@H](CC(=O)N1CCSCC1)C2	5%	-4%	x	-28%	-3%	x
O=C(NCC1CCN(Cc2cccc(Cl)c2)CC1)Nc1cc(Cl)ccc1Cl	x	x	u	13µM*	23µM*	-90%
COC(=O)c1ccc(C(=O)NC(=S)Nc2nc3c(s2)CCCC3)cc1	0%	-1%	u	16µM*	u	-6%
CC1Cc2cc(S(=O)(=O)N(C)c3ccc(Br)cc3)ccc2N1C(=O)C1CC1 (centres undefined)	x	x	-30%	23µM*	23µM*	-26%
CC(C)(C)c1ccc(C(=O)N2CCC2(C)C(=O)Nc2cccc(C#N)c2)cc1 (centres undefined)	u	u	-14%	16µM*	16µM*	-21%
Cc1cc(NC(=O)CN2CCOCC2)n(-c2nc3ccccc3s2)n1	-11%	-2%	u	21µM*	15µM*	-15%
COCc1c(C(=O)NCC2CCCN(C)C2)cnn1-c1ncc2c(n1)-c1ccccc1CCC2 (centres undefined)	x	x	x	-9%	11%[9.04 µM]	x
C=CCNC(=O)c1ccc(-c2nc3ccccc3nc2-c2ccccc2)cc1	4%	2%	-11%	u	u	5%
Cc1cc(S(=O)(=O)N2CCOCC2)ccc1NC(=O)c1ccc(F)cc1	-2%	0%	-12%	-16%	-16%	-3%
COc1cc(=O)n2c(c1C(=O)N(C)Cc1nonc1C)CCN(Cc1ccccc1Cl)CC2	x	x	x	-3%	5%[9.04 µM]	x
CN(Cc1nc(-c2cnccn2)no1)Cc1cccc2ccccc12	-1%	0%	-7%	-12%	-7%	-20%
O=C1C(Cc2ccccc2)Nc2ncnc(N3CCOCC3)c2N1Cc1ccc(Br)cc1 (centres undefined)	2%	2%	-7%	u	u	-15%
CC(=O)Nc1ccc(Sc2ncccc2C(=O)Nc2cc(Cl)cc(Cl)c2)cn1	-30%	-12%	u	u	u	-33%
CCCCCC1CC(CC(=O)O)C(=O)O1 (centres undefined)	5%	14%	3%	-7%	-2%	6%
COc1ccc(C(=O)CSc2nnc(CN3CCCCC3)n2-c2ccc(F)cc2)cc1	-2%	11%	u	13µM*	21µM*	-29%
O=C(O)c1cc(-c2ccc(O)cc2)on1	15%	7%	3%	-4%	15%	4%
O=S1(=O)CCOC[C@H](c2ccccc2)N1Cc1cccc(F)c1	17%	0%	u	13µM*!	u	-15%
C[C@H](CCC(=O)NCC(=O)O)[C@H]1CC[C@H]2[C@@H]3[C@H](O)C[C@@H]4C[C@H](O)CC[C@]4(C)[C@H]3C[C@H](O)[C@]12C	16%	21%	21%	u	5%	-9%
COc1ccc(C2=NN(C(=O)c3cccs3)C(c3ccccc3O)C2)cc1 (centres undefined)	-27%	-29%	13µM*	u	u	-98%
COc1ccc(C(N)c2csc(Nc3ccc(S(C)(=O)=O)cc3)n2)cc1 (centres undefined)	-8%	-17%	-7%	u	23µM*	-10%
COc1ccc(OC)c(/C=N/NC(=O)c2cccc3ccccc23)c1	-11%	-15%	15%	u	7%	-13%
Cc1nc(-c2ccc(S(=O)(=O)NCc3cccnc3)s2)cs1	-16%	u	-21%	21µM*	12µM*	-11%
